The full list was thinned out, with hits kept by preference.
Pf Dd2 growth = inhibitors of Plasmodium falciparum Dd2 growth; P. falciparum Dd2 growth, SYBR Green, 72 h; Potency, µM (top dose mostly 28.9 µM), hits mostly inhibitors; hit rate 4.3% among 120,000; AID 1347417; active means well fitted inhibition curve with a large enough effect; further: nearly all actives have a fitted effect of over 65% in size
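Infected erythrocytes (Dd2, 0.3% parasitemia, 2.5% hematocrit final) are added to compound in RPMI-1640/Albumax II medium, grown 72 h at 37C in low oxygen, then lysed with saponin/Triton-X containing SYBR Green and read by fluorescence.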
A number is an active result; 0 = inactive; ! = not active in a repeat.

SMILES	Pf Dd2 growth
N#Cc1cccnc1N1CCN(Cc2ccc(F)c(F)c2)C(CCO)C1 (stereo not drawn)	0
Cc1ccc(-n2ncc(C(=O)NCc3ccco3)c2C2CCN(C(=O)OC(C)(C)C)CC2)cc1C	11µM
CCNC(=O)N(C1CC1)C1CCOC2(CCN(C(=O)NCc3ccc(C)cc3)CC2)C1 (stereo not drawn)	0
COc1ccc(C(=O)N2CCCCCC2c2nnc(-c3ccccc3)o2)cn1 (stereo not drawn)	0
CCCCNC(=O)c1nnn2cc(C)[nH]c(=O)c12	0
CCOc1ccc(C(=O)Nc2ccc(-n3nncc3-c3ccc(OC)cc3)cc2)cc1	0
CC(C)(C)NC(=O)Cn1ccn2nc(-c3ccc(F)cc3)c(CO)c2c1=O	0
COc1ccc(CN2CCCCCNC(=O)CC2c2ccccc2)cc1Cn1ccnc1 (stereo not drawn)	2µM
Cn1c(SCc2ccc(F)cc2)nc2ccc(C(=O)NCc3cccc(Cl)c3)cc21	10µM
Cc1ccccc1CSc1nc2cccnc2n1Cc1ccc(C(=O)NC2CC2)cc1	0
CCOC(=O)c1cc(S(=O)(=O)N2CCN(c3cccc(OC)c3)CC2)[nH]n1	0
CC(C)C(NS(=O)(=O)c1cccc2cccnc12)C(=O)Nc1ccc(OC(F)(F)F)cc1 (stereo not drawn)	10µM
COc1ccccc1C(=O)N1CCCC2(C1)NC(=O)c1ccccc1O2 (stereo not drawn)	0
COc1ccc(-c2noc(-c3cccn3CC(=O)Nc3cccc(C)c3)n2)cc1F	0
COc1cc(-c2[nH]ncc2CN(CCO)Cc2cccs2)cc(OC)c1OC	0
Cc1nc2cccnc2n1CC1CCCN(S(=O)(=O)c2ccc3c(c2)CCC3)C1 (stereo not drawn)	0
CCN1CCN(CCCNC(=O)c2cc3c(=O)n(C)c4ccccc4c3s2)CC1	3.2µM
CCNC(=O)c1ccc(-n2c(-c3ccccc3)cc3c2CCCCC3)cc1	0
Cc1nc2n(c1C(=O)N(C)C)CCN(C(=O)c1cc(=O)n(C)c(=O)n1C)C2	0
CCOCCCNc1nc2c(S(=O)(=O)c3ccc(CC)cc3)nnn2c2ccc(Cl)cc12	0
O=C(NCCc1ccccc1F)C1CN(c2cccc(Cl)c2)C(=O)N1 (stereo not drawn)	0
COCCOCc1nc(C2CCCN2)no1 (stereo not drawn)	0
COc1ccc2c(c1)CN(Cc1ccccc1Cl)CC[C@H]1COC(=O)N21	11µM
CC1CCc2nc(NC(=O)Cc3ccc(Cl)cc3)sc2C1 (stereo not drawn)	0
Cc1cccc(C)c1NC(=O)CCCN1C(=O)CCn2nc(-c3cn(C)c4ccccc34)cc21	0
SMILES	Pf Dd2 growth
O=C(N[C@H]1CO[C@H]2[C@@H]1OC[C@@H]2n1cc(CC2CCCCC2)nn1)c1ccc(C(F)(F)F)cc1	0
CC(C)(C)c1cnc([C@@H]2COCCN2Cc2ccc(C(=O)O)cc2)[nH]1	0
O=C(O)c1ccc(CN2CCC3(CC2)CC(C(=O)O)N(C(=O)C2CC2)C3)cc1 (stereo not drawn)	0
CC1CCN(C(=O)CSc2nc(-c3ccc(C(C)C)cc3)no2)CC1	0.89µM
CN1Cc2cccn2CC1CNC(=O)c1cccn1C (stereo not drawn)	0
COc1ccc(C)cc1NC(=O)C[C@H]1NC(=O)c2ccccc2NC1=O	0
COc1ccccc1-c1nc2nccc(-c3ccc4c(c3)OCCCO4)n2n1	0
O=C1NCCOCCN(S(=O)(=O)c2ccccc2)[C@H]2CCC[C@@H]12	0
CC(C)C(=O)N1C[C@@H](Oc2ccccc2)C[C@@H]1C(=O)N1CCOCC1	0
Cc1cccc(C(=O)N2CCC3(CC2)c2nc[nH]c2CCN3CC(C)C)n1	0
CCn1cc(-c2ccc(OC)cc2)cc1C(=O)NC(C)c1cccnc1 (stereo not drawn)	0
COc1ccc(-c2noc(-c3nc(C(C)C)no3)n2)cc1	0
O=C(NCCN1CCCCC1)c1ccc(Cn2c(SCc3ccccc3)nc3cccnc32)cc1	5µM
CNC(=O)CCc1ccnc(N2CCCC2)c1	0
O=C1CCN(Cc2cccc(F)c2)CCCC(c2nc(-c3cccnc3)no2)CCN1 (stereo not drawn)	0
CCN1C(=O)Cc2ccccc2C1C(=O)NCc1ccc(OC)cc1 (stereo not drawn)	0
CC(C)c1ccc(C(=O)N2CC3CC(C2)[C@H]2CCCC(=O)N2C3)cc1 (stereo partly drawn)	0
O=C(C1CCOCC1)N1CCOC[C@H](Oc2cnccn2)C1	0
CCOc1ccccc1NC(=O)Cn1c(N2CCOCC2)nc(COC)cc1=O	0
